Results filed as inconclusive are left out. Calls of active or inactive are those of the source. Rule for the calls: active = hit-call score of the fitted dose curve at least 0.9, where 1 is the maximum; inconclusive = response in the unintended direction; inactive = score below 0.9.

The test deals with human Serotonin, 5-Hydroxytryptamine Receptor 5A (5HT5A), HTR5A (gene 3361) (UniProt P47898). The experiment in a line: NVS_GPCR_h5HT5A: NovaScreen (NVS) G Protein-Coupled Receptor Assay for human Serotonin, 5-Hydroxytryptamine Receptor 5A (5HT5A) (AID 2283251). The procedure: NVS_GPCR_h5HT5A is a biochemical, single-readout assay that uses extracted gene-proteins from HEK293 in a cell-free assay. Measurements were taken 1 hour after chemical dosing in a 96-well plate.NVS_GPCR_h5HT5A is one of one assay component(s) measured or calculated from the NVS_GPCR_h5HT5A assay. It is designed to make measurements of radioligand binding, a form of binding reporter, as detected with scintillation counting signals by Filter-based radiodetection technology.Data from the assay component NVS_GPCR_h5HT5A was analyzed into 1 assay endpoint. This assay endpoint, NVS_GPCR_h5HT5A, was analyzed in the positive analysis fitting direction relative to DMSO as the negative control and baseline of activity. Using a type of binding reporter, loss-of-signal activity can be used to understand changes in the binding as they relate to the gene HTR5A. Furthermore, this assay endpoint can be referred to as a primary readout, because the performed assay has only produced 1 assay endpoint. To generalize the intended target to other relatable targets, this assay endpoint is annotated to the gpcr intended target family, where the subfamily is rhodopsin-like receptor.
human Serotonin, 5-Hydroxytryptamine Receptor 5A (5HT5A), HTR5A (gene 3361), sequence (P47898 whole entry, looked up): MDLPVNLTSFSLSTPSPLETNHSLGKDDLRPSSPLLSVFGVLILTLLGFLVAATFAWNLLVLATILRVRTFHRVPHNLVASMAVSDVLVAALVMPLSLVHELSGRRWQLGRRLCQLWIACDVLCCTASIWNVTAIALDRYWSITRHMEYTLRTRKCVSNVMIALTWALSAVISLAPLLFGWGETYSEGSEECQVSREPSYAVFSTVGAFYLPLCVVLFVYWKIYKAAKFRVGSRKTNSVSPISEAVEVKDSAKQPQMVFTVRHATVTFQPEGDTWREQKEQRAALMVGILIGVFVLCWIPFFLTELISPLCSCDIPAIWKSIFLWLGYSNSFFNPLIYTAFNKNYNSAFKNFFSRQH
Binding assays used specific radioligands (tritiated, iodinated) with non-radioactive competitive displacement ligands in agonist or antagonist protocols (as indicated) and various reference compounds and inhibitors to titrate specific binding to receptors and transporters. Most enzyme assays (CYPs, kinases, phosphatases, proteases, HDACs) used recombinant protein and specific substrates (fluorescence mostly, some colorimetric and radioactive) and inhibitors, followed by a biochemical separation of substrate and product. All assays for the biochemical HTS were initially run in duplicate at a single concentration (10 uM for CYP450 assays and 25 uM for all others). […] Each assay was run with positive and negative controls, and concurrent controls on every plate. The follow-up (secondary) screen tested active chemical-pairs in concentration series, as well as a few additional assays not tested in the primary screen, some selected negative inactives, and several cases re-run in the concentration series for confirmatory purposes.
For the compound `CCC(C)(C)C(=O)O[C@H]1C[C@@H](C)C=C2C=C[C@H](C)[C@H](CC[C@@H]3C[C@@H](O)CC(=O)O3)[C@H]21`, the compound was called inactive.
In the case of `CCCCCCc1ccc(O)cc1O`, the call was inactive.
One may read the AC50 as the midpoint of the concentration-response curve, whichever way the signal moves. Take `Cc1[nH]cnc1C[C@H]1CCc2c(C)c3ccccc3n2C1=O`: the AC50 is 2.93 µM (active).
Still for that read-out and setting: in the case of `CCOC(=O)COc1ccc2c(c1)CC(NCC(O)c1cccc(Cl)c1)CC2` (stereo not given) it was 18.8 µM (active); in that of `Nc1ccc(Nc2ccccc2)cc1`, 11.3 µM (active); in that of `COc1cccc(-c2ccc(/C=C\CN3CCCCCC3)cc2Cl)c1`, 22.6 µM (active).
With `O=C(CCCCCCCCc1cccnc1)N1CCC(C=C(c2ccccc2)c2ccccc2)CC1`, the call was inactive.
For the compound `CCOc1cccc(-n2cc(C(=O)N3CCN(c4cc(C(=O)O)c5ccccc5c4)CC3)nc2-c2ccc(C)cc2)c1`, the AC50 was 34 µM (active).
Still for that read-out and setting: in the case of `CCc1cc(SCc2sc(-c3ccc(C(F)(F)F)cc3)nc2CN2CCN(c3ccc(OC)cc3)CC2)ccc1OCC(=O)O` it was 2.36 µM (active); in that of `CCn1nc(Cc2ccccc2)cc1C1CCN(C[C@H]2C[C@H](N(C)[C@@H](C(=O)O)C(C)C)C[C@@H]2c2cccc(F)c2)CC1`, 13.8 µM (active).

The record behind these values is PubChem BioAssay (EPA / NIEHS).
